Common to all, as to test: DAPPL (digital affinity profiling via proximity ligation, sequencing); 10 mM Tris-HCl pH 7.5, 50 mM NaCl, 1 mM DTT, 4% glycerol, room temperature, 30 min; GST-TFs on glutathione beads, 16-mer random dsDNA library, 0.1% formaldehyde crosslink after washing; high values mean tight binding
The target in assay [1] is T1, FEV (Homo sapiens, UniProt Q99581 1-238).
T1 sequence: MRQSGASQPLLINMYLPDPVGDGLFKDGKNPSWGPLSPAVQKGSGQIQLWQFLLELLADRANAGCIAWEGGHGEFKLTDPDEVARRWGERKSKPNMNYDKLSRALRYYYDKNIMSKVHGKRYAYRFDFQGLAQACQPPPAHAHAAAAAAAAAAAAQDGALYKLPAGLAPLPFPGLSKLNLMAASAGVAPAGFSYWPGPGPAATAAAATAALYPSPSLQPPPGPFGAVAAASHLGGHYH
The note with it: protein: recombinant; tags: N-terminal GST; dsDNA, one strand shown. The method in brief: (§1)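 A tag-only sample was pooled with DNA-barcoded human transcription factors that had been expressed in yeast as GST fusions and captured on glutathione beads. The pools were incubated for 30 min at room temperature with 200 nmole of a random double-stranded 16-mer DNA library in Tris/NaCl/DTT/glycerol buffer, then washed, crosslinked with 0.1% formaldehyde, proximity-ligated (BsaI/T4 ligase, 1 h, 37 °C), PCR-amplified and sequenced on an Illumina NextSeq500. Binding signal is each hexamer's read frequency for a factor divided by its frequency for the tag-only sample.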

Assay [2] deals with ETV5 (Homo sapiens, UniProt P41161 1-510). The note with it: protein: recombinant; tags: N-terminal GST; dsDNA, one strand shown. In outline: as §1
In assay [3] the target is HSF1 (Homo sapiens, UniProt Q00613 1-529). Conditions: protein: recombinant; tags: N-terminal GST; chain copies: 3; dsDNA, one strand shown. The method in brief: as §1
Assay [4] addresses T2, SPIC (Homo sapiens, UniProt Q8N5J4 1-248).
T2 sequence: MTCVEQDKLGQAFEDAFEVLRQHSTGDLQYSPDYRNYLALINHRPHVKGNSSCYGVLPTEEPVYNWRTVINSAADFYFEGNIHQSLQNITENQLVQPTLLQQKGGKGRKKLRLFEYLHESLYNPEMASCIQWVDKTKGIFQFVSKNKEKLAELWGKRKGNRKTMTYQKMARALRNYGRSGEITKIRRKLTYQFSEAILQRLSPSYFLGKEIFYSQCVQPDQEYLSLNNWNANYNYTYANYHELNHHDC
The note with it: protein: recombinant; tags: N-terminal GST; dsDNA, one strand shown. In outline: as §1

The target in assay [5] is ELF4 (Homo sapiens, UniProt Q99607 1-663). Conditions: protein: recombinant; tags: N-terminal GST; dsDNA, one strand shown. The method in brief: as §1
In assay [6] the target is T3, ELK4 (Homo sapiens, UniProt P28324-2 1-405).
T3 sequence: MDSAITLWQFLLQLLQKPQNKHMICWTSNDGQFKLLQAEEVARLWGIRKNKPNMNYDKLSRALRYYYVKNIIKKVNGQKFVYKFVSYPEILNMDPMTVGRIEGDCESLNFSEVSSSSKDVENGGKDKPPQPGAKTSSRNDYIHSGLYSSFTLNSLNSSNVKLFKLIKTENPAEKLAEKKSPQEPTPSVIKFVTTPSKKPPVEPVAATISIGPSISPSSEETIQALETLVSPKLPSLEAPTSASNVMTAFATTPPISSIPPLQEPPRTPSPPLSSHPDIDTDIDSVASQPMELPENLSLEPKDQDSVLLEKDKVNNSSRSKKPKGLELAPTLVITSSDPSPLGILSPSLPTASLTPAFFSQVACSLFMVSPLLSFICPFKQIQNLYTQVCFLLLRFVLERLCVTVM
The note with it: protein: recombinant; tags: N-terminal GST; dsDNA, one strand shown. The method in brief:
as §1

The target in assay [7] is T4, ETV2 (Homo sapiens, UniProt O00321 1-342).
T4 sequence: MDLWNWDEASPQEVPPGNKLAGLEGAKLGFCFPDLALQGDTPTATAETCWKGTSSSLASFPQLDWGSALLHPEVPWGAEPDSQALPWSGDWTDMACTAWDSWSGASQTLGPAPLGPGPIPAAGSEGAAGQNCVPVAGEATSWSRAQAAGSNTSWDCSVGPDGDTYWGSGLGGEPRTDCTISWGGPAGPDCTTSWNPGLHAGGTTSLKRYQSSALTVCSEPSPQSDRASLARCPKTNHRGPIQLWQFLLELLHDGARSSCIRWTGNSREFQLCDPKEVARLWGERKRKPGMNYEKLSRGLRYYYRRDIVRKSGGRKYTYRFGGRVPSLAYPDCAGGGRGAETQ
Conditions: protein: recombinant; tags: N-terminal GST; dsDNA, one strand shown. In outline: as §1

The target in assay [8] is T5, ELF3 (Homo sapiens, UniProt P78545 1-371).
T5 sequence: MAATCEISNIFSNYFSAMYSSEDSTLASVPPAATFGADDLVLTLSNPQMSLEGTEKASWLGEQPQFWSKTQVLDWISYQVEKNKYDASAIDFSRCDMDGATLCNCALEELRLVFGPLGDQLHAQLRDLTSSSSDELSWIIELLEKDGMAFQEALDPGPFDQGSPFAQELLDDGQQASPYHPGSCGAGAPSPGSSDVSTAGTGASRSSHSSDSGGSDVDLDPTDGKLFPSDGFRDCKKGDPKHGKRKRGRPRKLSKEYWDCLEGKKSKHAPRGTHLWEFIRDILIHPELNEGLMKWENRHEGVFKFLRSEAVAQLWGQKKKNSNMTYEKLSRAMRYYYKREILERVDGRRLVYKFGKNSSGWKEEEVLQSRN
The note with it: protein: recombinant; tags: N-terminal GST; dsDNA, one strand shown. The method in brief:
as §1

The target of assay [9] is CRX (Homo sapiens, UniProt O43186 1-299). The note with it: protein: recombinant; tags: N-terminal GST; dsDNA, one strand shown. The method in brief: as §1
For assay [10], the target named is ETV1 (Homo sapiens, UniProt P50549 1-477). Conditions: protein: recombinant; tags: N-terminal GST; dsDNA, one strand shown. The method in brief:
as §1

Assay [11] has as its target T6, ERF (Homo sapiens, UniProt P50548 1-548).
T6 sequence: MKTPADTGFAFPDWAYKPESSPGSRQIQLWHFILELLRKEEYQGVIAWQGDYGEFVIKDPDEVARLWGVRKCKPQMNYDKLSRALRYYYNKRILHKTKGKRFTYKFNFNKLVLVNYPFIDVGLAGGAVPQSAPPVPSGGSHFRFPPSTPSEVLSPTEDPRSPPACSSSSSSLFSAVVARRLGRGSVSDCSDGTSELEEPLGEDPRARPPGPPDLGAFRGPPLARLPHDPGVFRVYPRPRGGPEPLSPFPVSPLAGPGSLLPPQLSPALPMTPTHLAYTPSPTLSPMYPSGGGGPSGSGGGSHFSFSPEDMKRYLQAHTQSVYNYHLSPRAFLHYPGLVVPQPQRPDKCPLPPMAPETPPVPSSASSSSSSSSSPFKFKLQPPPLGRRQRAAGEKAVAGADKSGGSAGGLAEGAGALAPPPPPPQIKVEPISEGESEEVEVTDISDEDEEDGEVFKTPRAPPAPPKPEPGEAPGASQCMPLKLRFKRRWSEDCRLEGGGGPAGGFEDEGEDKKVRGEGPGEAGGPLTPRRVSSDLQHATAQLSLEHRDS
The note with it: protein: recombinant; tags: N-terminal GST; dsDNA, one strand shown. The method in brief: as §1

In assay [12] the target is T7, ETV3L (Homo sapiens, UniProt Q6ZN32 1-361).
T7 sequence: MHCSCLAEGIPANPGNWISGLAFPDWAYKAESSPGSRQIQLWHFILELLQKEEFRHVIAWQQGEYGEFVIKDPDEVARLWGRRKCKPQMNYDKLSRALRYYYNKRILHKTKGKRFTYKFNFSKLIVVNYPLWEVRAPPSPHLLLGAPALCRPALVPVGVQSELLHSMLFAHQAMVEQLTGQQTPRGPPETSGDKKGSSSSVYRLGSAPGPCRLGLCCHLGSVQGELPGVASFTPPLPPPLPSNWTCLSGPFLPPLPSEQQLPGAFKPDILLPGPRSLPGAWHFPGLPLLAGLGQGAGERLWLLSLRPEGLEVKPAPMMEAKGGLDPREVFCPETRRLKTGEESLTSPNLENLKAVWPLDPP
Conditions: protein: recombinant; tags: N-terminal GST; dsDNA, one strand shown. In outline: as §1

The target of assay [13] is T8, ETS2 (Homo sapiens, UniProt P15036 1-469).
T8 sequence: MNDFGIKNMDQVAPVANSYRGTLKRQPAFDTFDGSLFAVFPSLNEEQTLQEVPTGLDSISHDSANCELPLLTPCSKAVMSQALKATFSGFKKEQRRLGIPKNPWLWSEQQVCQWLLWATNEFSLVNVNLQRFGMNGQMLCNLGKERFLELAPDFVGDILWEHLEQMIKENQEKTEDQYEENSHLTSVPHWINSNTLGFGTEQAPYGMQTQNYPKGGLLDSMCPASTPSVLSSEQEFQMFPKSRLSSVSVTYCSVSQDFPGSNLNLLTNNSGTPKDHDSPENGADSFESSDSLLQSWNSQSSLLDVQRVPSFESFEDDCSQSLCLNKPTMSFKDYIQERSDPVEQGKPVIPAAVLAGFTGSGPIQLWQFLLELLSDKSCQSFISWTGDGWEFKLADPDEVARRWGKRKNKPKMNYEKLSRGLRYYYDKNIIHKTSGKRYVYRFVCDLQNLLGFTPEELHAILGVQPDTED
The note with it: protein: recombinant; tags: N-terminal GST; dsDNA, one strand shown. The method in brief: as §1

In assay [14] the target is T9, SPDEF (Homo sapiens, UniProt O95238 1-335).
T9 sequence: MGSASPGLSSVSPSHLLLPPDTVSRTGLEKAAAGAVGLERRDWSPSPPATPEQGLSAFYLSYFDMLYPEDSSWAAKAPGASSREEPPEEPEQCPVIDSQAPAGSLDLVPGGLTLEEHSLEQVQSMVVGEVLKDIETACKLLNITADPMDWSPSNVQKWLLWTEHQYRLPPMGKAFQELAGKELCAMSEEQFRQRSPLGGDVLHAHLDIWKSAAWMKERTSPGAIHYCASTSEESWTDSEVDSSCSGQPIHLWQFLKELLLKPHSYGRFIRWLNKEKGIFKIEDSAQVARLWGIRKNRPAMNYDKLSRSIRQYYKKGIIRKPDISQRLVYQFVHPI
Conditions: protein: recombinant; tags: N-terminal GST; dsDNA, one strand shown. The method in brief: as §1

The target in assay [15] is T10, ETV7 (Homo sapiens, UniProt Q9Y603 1-341).
T10 sequence: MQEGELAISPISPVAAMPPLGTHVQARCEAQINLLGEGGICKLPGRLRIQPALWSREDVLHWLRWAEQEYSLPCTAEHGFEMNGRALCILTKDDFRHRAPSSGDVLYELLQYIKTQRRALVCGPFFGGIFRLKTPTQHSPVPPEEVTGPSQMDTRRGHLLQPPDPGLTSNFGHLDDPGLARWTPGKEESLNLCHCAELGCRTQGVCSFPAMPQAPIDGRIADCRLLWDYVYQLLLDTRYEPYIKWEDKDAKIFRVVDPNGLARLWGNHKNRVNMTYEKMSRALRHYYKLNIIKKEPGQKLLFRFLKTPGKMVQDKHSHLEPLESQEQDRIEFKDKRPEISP
The note with it: protein: recombinant; tags: N-terminal GST; dsDNA, one strand shown. The method in brief: as §1

Assay [16] has as its target T11, ELF5 (Homo sapiens, UniProt Q9UKW6-2 1-255).
T11 sequence: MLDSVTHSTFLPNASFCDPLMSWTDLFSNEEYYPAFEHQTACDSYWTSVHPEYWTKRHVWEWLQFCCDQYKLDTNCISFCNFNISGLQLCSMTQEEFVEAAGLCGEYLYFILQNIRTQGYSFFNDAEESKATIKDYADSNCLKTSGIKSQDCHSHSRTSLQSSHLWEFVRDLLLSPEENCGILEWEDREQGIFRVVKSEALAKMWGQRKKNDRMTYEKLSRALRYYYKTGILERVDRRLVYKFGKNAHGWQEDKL
The note with it: protein: recombinant; tags: N-terminal GST; dsDNA, one strand shown. In outline:
as §1

For assay [17], the target named is T12, ETV3 (Homo sapiens, UniProt P41162-2 1-143).
T12 sequence: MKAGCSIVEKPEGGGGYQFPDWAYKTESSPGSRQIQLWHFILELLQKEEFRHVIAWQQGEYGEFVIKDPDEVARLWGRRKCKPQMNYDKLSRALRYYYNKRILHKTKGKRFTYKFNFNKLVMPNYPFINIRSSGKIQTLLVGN
The note with it: protein: recombinant; tags: N-terminal GST; dsDNA, one strand shown. The method in brief:
as §1

Assay [18] has as its target ETV6 (Homo sapiens, UniProt P41212 1-452). Conditions: protein: recombinant; tags: N-terminal GST; dsDNA, one strand shown. In outline:
as §1

CRX, sequence (O43186 whole entry): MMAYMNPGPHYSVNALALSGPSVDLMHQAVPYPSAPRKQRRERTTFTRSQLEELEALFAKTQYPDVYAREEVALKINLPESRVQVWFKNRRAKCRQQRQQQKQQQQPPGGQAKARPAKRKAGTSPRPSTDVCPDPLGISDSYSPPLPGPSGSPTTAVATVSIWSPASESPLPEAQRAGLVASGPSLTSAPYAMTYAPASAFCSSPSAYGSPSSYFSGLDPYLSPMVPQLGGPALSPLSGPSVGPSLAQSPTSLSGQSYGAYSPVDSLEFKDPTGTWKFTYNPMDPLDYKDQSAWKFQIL
ELF4, sequence (Q99607 whole entry): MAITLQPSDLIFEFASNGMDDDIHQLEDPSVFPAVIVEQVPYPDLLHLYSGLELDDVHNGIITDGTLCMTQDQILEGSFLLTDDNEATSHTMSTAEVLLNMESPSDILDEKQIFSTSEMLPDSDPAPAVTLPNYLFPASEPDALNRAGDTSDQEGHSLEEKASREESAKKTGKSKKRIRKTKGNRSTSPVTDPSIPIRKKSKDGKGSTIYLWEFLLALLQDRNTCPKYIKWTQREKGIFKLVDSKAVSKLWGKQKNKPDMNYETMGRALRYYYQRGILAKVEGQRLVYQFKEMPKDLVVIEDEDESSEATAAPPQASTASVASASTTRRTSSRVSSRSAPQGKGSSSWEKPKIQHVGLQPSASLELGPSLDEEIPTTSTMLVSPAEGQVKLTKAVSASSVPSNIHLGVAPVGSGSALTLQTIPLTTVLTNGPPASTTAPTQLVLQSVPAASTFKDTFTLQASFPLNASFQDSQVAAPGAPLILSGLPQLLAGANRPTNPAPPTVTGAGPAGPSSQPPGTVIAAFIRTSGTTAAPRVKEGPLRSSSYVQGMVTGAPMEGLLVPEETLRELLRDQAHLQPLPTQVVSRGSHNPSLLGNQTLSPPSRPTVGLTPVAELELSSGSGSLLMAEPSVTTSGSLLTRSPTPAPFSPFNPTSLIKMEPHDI
ETV1, sequence (P50549 whole entry): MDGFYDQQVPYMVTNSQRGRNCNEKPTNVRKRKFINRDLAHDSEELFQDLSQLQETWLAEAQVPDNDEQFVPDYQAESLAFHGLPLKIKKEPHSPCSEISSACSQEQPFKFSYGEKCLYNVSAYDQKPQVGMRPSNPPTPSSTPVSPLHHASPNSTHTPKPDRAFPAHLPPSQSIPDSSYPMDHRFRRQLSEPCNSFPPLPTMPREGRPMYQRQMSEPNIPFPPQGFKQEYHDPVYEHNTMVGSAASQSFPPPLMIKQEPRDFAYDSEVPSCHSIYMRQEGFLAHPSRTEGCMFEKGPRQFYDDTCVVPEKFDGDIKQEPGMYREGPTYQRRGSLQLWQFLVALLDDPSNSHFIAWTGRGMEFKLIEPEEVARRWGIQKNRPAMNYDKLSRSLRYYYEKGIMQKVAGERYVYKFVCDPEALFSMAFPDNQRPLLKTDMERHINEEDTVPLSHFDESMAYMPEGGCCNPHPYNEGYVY
HSF1, sequence (Q00613 whole entry): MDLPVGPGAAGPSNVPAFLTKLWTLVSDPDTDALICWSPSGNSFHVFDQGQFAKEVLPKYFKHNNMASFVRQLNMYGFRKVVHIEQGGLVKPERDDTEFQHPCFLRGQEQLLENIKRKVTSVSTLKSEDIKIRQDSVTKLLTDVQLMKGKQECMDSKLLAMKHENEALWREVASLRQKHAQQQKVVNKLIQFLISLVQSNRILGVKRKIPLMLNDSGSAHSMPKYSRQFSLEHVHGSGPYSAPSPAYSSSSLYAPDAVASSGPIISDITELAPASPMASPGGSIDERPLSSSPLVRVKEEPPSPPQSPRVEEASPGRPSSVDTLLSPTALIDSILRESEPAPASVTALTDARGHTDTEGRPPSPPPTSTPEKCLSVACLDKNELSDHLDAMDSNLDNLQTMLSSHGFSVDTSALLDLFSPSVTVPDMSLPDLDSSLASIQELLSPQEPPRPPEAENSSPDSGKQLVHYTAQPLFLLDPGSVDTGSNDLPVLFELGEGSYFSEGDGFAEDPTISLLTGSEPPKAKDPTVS
ETV5, sequence (P41161 whole entry): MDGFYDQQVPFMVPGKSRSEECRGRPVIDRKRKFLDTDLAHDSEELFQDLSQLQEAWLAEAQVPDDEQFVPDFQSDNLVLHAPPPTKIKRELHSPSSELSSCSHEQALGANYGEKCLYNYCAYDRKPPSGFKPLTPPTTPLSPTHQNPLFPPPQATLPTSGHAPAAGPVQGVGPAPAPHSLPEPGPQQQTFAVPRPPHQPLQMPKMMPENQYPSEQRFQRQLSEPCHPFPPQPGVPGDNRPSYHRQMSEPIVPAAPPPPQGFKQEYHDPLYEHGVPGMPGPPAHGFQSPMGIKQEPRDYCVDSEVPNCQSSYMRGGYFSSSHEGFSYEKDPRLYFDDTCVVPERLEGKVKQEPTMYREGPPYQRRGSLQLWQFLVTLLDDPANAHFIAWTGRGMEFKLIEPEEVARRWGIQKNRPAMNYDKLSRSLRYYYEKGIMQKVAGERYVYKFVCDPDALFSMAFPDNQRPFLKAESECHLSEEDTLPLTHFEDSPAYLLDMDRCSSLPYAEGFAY
ETV6, sequence (P41212 whole entry): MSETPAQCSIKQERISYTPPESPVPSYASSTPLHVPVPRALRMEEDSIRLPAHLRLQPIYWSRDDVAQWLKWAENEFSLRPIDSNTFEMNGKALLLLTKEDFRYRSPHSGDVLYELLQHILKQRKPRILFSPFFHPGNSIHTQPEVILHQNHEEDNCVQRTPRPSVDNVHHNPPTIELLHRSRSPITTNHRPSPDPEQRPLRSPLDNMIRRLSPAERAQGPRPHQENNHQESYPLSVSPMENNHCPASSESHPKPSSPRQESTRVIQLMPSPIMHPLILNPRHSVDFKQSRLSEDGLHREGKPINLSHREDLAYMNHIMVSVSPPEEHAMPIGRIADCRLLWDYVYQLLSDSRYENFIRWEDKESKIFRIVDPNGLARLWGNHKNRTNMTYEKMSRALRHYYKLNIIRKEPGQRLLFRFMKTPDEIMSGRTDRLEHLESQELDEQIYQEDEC

For TATCTC, the binding signal in assay [1] was 1.27 fold enrichment (6-mer frequency, TF over GST control); in [2], 1.2 fold enrichment (6-mer frequency, TF over GST control); in assay [3], 1.45 fold enrichment (6-mer frequency, TF over GST control); in [4], 1.21 fold enrichment (6-mer frequency, TF over GST control); in assay [5] it was 1.21 fold enrichment (6-mer frequency, TF over GST control); in assay [6] it was 1.27 fold enrichment (6-mer frequency, TF over GST control). Moreover, the binding signal in assay [7] was 1.18 fold enrichment (6-mer frequency, TF over GST control); in [8] it was 1.16 fold enrichment (6-mer frequency, TF over GST control); in assay [9], 1.76 fold enrichment (6-mer frequency, TF over GST control); in assay [10], 1.3 fold enrichment (6-mer frequency, TF over GST control); in [11], 1.3 fold enrichment (6-mer frequency, TF over GST control); in [12] it was 1.3 fold enrichment (6-mer frequency, TF over GST control). For the same sequence, the binding signal was 1.27 fold enrichment (6-mer frequency, TF over GST control) in [13]; 1.22 fold enrichment (6-mer frequency, TF over GST control) in assay [14]; 1.21 fold enrichment (6-mer frequency, TF over GST control) in assay [15]; 1.23 fold enrichment (6-mer frequency, TF over GST control) in assay [16]; 1.13 fold enrichment (6-mer frequency, TF over GST control) in assay [17]; 1.21 fold enrichment (6-mer frequency, TF over GST control) in assay [18].

The values are drawn from paper PMC7862700, “An all-to-all approach to the identification of sequence-specific readers for epigenetic DNA modifications on cytosine”.
